Only some compounds are listed: those with a hit (about 8.1% of all), similar ones and a draw of the others.
Shh pathway inh = blocks Sonic Hedgehog signaling; AID 2313; inhibition, % (concentration not given with the values); 22,000 tested, 2.1% active; Shh-LIGHT2 Gli-luciferase reporter, 30 h;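 active = mean inhibition across valid replicates above about 65%, limit read from the data; inconclusive = mean under the limit, yet half or more replicates past it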;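 also: pathway switched on by Shh-conditioned medium diluted 1 in 25 in low serum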
PD-1 reversal = activators reversing PD-1 mediated T-cell inhibition | primary human CD4 T cells, PD-L1 beads, CellTiter-Glo 96 h | activation, % (test concentration not listed) | 29,000 tested, under 10 active | AID 2316; call rule not given here;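 also: 0% = median vehicle wells and 100% = positive control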
NOMO-1 viab = STK33 inhibitor candidate reducing NOMO-1 cell viability | NOMO-1 AML viability, CellTiter-Glo luminescence, 72 h | inhibition, % (no concentration beside the values) | 37,000 tested, 7.5% active | AID 2330; in the data active = inhibition above about 80%; inconclusive = no clear call, values can overlap the other calls
MITF inh = inhibitors of MITF; 37,000 tested, 0.28% active; inhibition, % (concentration not given with the values); TRPM1 promoter luciferase, luminescence, 24 h; AID 2240; in the data active = inhibition above about 85%; inconclusive = no clear call, values can overlap the other calls; inactive = below about 68%;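 also: human melanocyte line stably carrying TRPM1 promoter luciferase reporter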
The depositor's hits bear a star; ? = inconclusive; . = not tested or not shown.

SMILES | Shh pathway inh | PD-1 reversal | NOMO-1 viab | MITF inh
C[C@@H]1CN([C@H](C)CO)C(=O)c2cc(NS(=O)(=O)c3ccccc3)ccc2O[C@@H]1CN(C)Cc1ccc(C(=O)Nc2ccccc2N)cc1 | . | -1 | 109* | 20
C[C@@H]1CN([C@H](C)CO)C(=O)c2cc(NS(=O)(=O)c3cccs3)ccc2O[C@@H]1CN(C)Cc1ccc(C(=O)Nc2ccccc2N)cc1 | . | -2 | 110* | 25
CC1(C)CC(=O)c2c(O)cc(OCC(=O)c3ccccc3)cc2O1 | . | . | -6 | -59
Cc1cc(-c2ccc3ccccc3n2)nc2ccc3ccccc3c12 | -11 | 1 | 18 | -2
C[C@H]1CN([C@@H](C)CO)C(=O)c2cc(NS(=O)(=O)c3ccc(F)cc3)ccc2O[C@H]1CN(C)Cc1ccc2c(c1)OCO2 | 23 | -1 | 93* | -2
C[C@@H]1CN([C@H](C)CO)C(=O)c2cc(NS(=O)(=O)c3ccc(F)cc3)ccc2O[C@H]1CN(C)Cc1ccc2c(c1)OCO2 | . | . | -6 | -15
O=C(CSc1nc2ccccc2s1)Nc1ccccc1C(=O)c1ccccc1 | . | . | 10 | 23
COc1cc(O)c(CC=C(C)C)cc1C(=O)/C=C/c1ccc(O)c(CC=C(C)C)c1 | -6 | -1 | 86* | 2
CCOC(=O)c1c(NC(=O)c2cc(-c3cccnc3)nc3c(C)cc(C)cc23)sc(C(C)=O)c1C | . | . | 40 | -10
C[C@@H]1CN([C@H](C)CO)C(=O)c2cccc(NC(=O)Nc3ccc4c(c3)OCO4)c2O[C@H]1CN(C)Cc1ccc2c(c1)OCO2 | -21 | . | 101* | -21
COc1cc(C)c(S(=O)(=O)NCCc2c(C)[nH]c3ccccc23)cc1C | . | -2 | 34 | 29
O=C(CSc1ncc(-c2ccccc2)nn1)Nc1ccc(I)cc1 | . | 1 | 43 | 22
O=C(COc1ccc(Br)cc1Cl)Nc1ccccc1CO | . | 0 | 16 | -13
CC1(C)CC(=O)C=C(Sc2nc3cc(Cl)ccc3s2)C1 | ? | -45 | 120* | ?
C[C@H](CO)N1C[C@H](C)[C@H](CN(C)Cc2ccncc2)Oc2ccc(NC(=O)Nc3cccc4ccccc34)cc2C1=O | . | 4 | 98* | 7
Fc1cccc(Cl)c1CSC1=NCCN1 | 38 | -1 | 136* | 17
CCN1CCOC(CC(=O)Nc2cc(C(=O)OC)cc(C(=O)OC)c2)C1=O (stereo not given) | . | . | 3 | -13
N#CSCC(=O)C12CC3CC(CC(C3)C1)C2 | . | -7 | 113* | 47
C[C@H]1CN([C@@H](C)CO)C(=O)c2cc(N(C)C)ccc2O[C@@H]1CN(C)Cc1ccc(C(=O)Nc2ccccc2N)cc1 | . | -2 | 112* | 29
C[C@@H]1CN([C@H](C)CO)C(=O)c2cc(NC(=O)Nc3ccc4c(c3)OCO4)ccc2O[C@@H]1CN(C)Cc1ccc(Oc2ccccc2)cc1 | 92* | 0 | 66 | 9
C[C@@H]1CN([C@H](C)CO)C(=O)c2cc(NS(=O)(=O)c3cccs3)ccc2O[C@@H]1CN(C)Cc1ccc(-c2ccccc2)cc1 | 31 | -1 | 113* | 42
C[C@@H]1CN([C@H](C)CO)C(=O)c2cccc(NC(=O)CCCCCC(=O)Nc3ccccc3N)c2O[C@@H]1CN(C)Cc1ccccc1 | . | 1 | 48 | -25
C[C@H]1CN([C@@H](C)CO)C(=O)Cc2cc(NC(=O)Nc3ccc(C(F)(F)F)cc3)ccc2O[C@H]1CN(C)S(=O)(=O)c1ccc(F)cc1 | -1 | -3 | 115* | 46
C[C@@H]1CN([C@H](C)CO)C(=O)Cc2cc(NC(=O)Cc3cn(C)c4ccccc34)ccc2O[C@H]1CN(C)Cc1ccc(-c2ccccc2)cc1 | -39 | -3 | ? | 24
COc1ccc(S(=O)(=O)Nc2cccc3c2O[C@H](CN(C)C(=O)NC2CCCCC2)[C@@H](C)CN([C@@H](C)CO)C3=O)cc1 | -42 | . | 22 | -10
SMILES | Shh pathway inh | PD-1 reversal | NOMO-1 viab | MITF inh
CC(=O)OC(C)(C)/C=C/C(=O)[C@](C)(O)[C@H]1C(O)C[C@@]2(C)[C@@H]3CC=C4[C@@H](C=C(O[C@@H]5O[C@H](CO)[C@@H](O)[C@H](O)[C@H]5O)C(=O)C4(C)C)[C@]3(C)C(=O)C[C@]12C (stereo not given in full) | 19 | 0 | 117* | -3
COc1ccc(OC)c(NC(=O)CN(c2ccccc2Br)S(C)(=O)=O)c1 | . | 1 | -16 | -3
COc1ccc(CN(C)C[C@@H]2Oc3ccc(NC(=O)Nc4ccc(C(F)(F)F)cc4)cc3C(=O)N([C@@H](C)CO)C[C@H]2C)cc1 | 28 | . | 117* | -13
Cc1cc(C(=O)CSc2nnnn2-c2ccccc2)c(C)n1-c1cc(F)ccc1F | . | . | 13 | 7
Cc1ccccc1-n1c(SCC(N)=O)nc2ccccc2c1=O | . | 1 | 6 | -2
C[C@@H]1CN([C@H](C)CO)C(=O)c2cccc(NC(=O)C3CCCCC3)c2O[C@@H]1CN(C)Cc1ccc(-c2ccccc2)cc1 | -13 | -5 | 110* | 23
CC(C)c1ccccc1Oc1coc2cc(OCC(=O)Nc3ccccc3F)ccc2c1=O | . | 1 | 28 | -4
C[C@@H]1CN([C@@H](C)CO)C(=O)c2cccc(NC(=O)Nc3ccccc3)c2O[C@H]1CN(C)C(=O)Nc1ccc(C(F)(F)F)cc1 | 31 | -2 | 44 | 0

Source: PubChem
